PI5P4K alpha inh – PI5P4K alpha (human) kinase inhibition. max response, %. 1.2% of 330,000 active. AID 652105. P48426. PI5P4Kalpha enzyme, ADP-Glo luminescence, 60 min; stronger effect = lower value; active means max response of -50% or lower; inconclusive means between -30% and -50%; inactive means -30% or higher; further: value at the top dose of about 77 µM; on the % scale 0 is the no-effect control and ±100 the full control effect
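qHTS, 1536-well: enzyme/substrate mix, compound by pin tool, 5 microM ATP final; RT 60 min; ADP-Glo reagents 1 (45 min) then 2 (30 min); luminescence.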
HP1b binding inh – blocks HP1-beta chromodomain binding to methylated histone tails. AlphaScreen HP1-beta / biotin-H3K9me3 peptide binding. Potency, µM (highest dose often 114 µM), for inactives: top-dose activity change, negative = inhibition, most hits filed as inhibitors. 0.56% of 390,000 active. AID 540317; further: potency means the concentration at half of the fitted maximal effect; nearly all actives have a fitted effect of over 70% in size
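Compound inhibition of the preformed complex between 50 nM HP1-beta and 50 nM biotinylated H3K9me3 peptide was read by AlphaScreen. Buffer was PBS pH 7.4 with 0.01% Tween-20. Incubations ran 30 min at room temperature, with 10 ug/mL donor/acceptor beads.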
JMJD2A Tudor – blocks the human JMJD2A Tudor domain. AlphaScreen JMJD2A-Tudor / H3K4me3 peptide binding. Potency, µM (series often up to 114 µM), inactives show top-dose activity change, negative = inhibition, actives largely listed as inhibitors. 4.4% of 390,000 active. AID 504339; further: potency means the concentration at half of the fitted maximal effect; on the % scale 0 is the no-effect control and ±100 the full control effect; nearly all actives have a fitted effect of over 50% in size
PLK1 PBD inh – PLK1 (human) polo-box domain binding inhibition | Potency, µM, inactives show max response, negative = inhibition, hits mostly inhibitors | Plk1 PBD binding of FITC phosphopeptide, fluorescence polarization | P53350 | 2.8% of 360,000 active; further: potency means the concentration at half of the fitted maximal effect; series mostly up to about 57 µM; on the % scale 0 is the no-effect control and ±100 the full control effect; nearly all actives have a fitted effect of over 65% in size
Target sequence (P53350 whole entry, looked up, the tested form may be a part): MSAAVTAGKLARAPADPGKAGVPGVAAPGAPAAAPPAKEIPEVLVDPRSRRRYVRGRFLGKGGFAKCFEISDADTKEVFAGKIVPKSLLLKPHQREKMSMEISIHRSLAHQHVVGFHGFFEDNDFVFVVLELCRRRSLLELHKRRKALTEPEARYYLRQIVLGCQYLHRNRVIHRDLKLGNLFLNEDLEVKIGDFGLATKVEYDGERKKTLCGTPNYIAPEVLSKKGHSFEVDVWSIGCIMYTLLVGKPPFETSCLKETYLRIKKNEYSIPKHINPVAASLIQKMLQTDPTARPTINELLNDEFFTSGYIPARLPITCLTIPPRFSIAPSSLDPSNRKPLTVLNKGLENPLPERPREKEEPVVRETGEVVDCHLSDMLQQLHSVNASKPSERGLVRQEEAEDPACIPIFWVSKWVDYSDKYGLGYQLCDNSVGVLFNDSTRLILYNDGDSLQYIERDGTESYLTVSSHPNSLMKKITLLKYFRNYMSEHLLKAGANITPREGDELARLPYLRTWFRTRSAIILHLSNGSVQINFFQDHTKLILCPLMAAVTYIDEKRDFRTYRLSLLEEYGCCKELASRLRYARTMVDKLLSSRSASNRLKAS
KAT2A inh – blocks human GCN5L2 histone acetyltransferase; Q92830; GCN5L2 HAT assay, ThioGlo1 CoA-SH fluorescence; Potency, µM (titrated, usually from 58.9 µM), for the others: at the top dose activity change, negative = inhibition, most hits filed as inhibitors; 0.21% of 390,000 active; further: potency means the concentration at half of the fitted maximal effect; on the % scale 0 is the no-effect control and ±100 the full control effect
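Fluorescence readout, Ex340nm/Em540nm: ThioGlo1 (50uM final) reacts with free CoA thiol released as 20nM GCN5L2 acetylates H3(1-25) peptide (75uM) using acetyl-CoA (70uM). Compound and enzyme sat 15 min beforehand; 20 min room-temperature reaction.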
BAZ2B inh – blocks human BAZ2B; Q9UIF8; AlphaScreen BAZ2B-H3K14Ac peptide displacement; AID 504333; Potency, µM (doses to about 114 µM), for the others: top-dose activity change, negative = inhibition, usual class: inhibitors; 4.4% of 360,000 active; further: potency means the concentration at half of the fitted maximal effect; on the % scale 0 is the no-effect control and ±100 the full control effect; nearly all actives have a fitted effect of over 60% in size
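Compounds, titrated to a top concentration of 110 uM, were incubated 30 min at room temperature with preformed BAZ2B/acetyl-K14 H3 peptide complex (50 nM each). Proximity signal was measured by AlphaScreen after 20 min with beads.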
Active calls of the source: *; ? = inconclusive; . = no result given; [ ] = remark or other dose. Only some compounds are listed: those with a hit (about 7% of all), similar ones and a draw of the others. Unless noted, the call rests on the fitted dose curve; in most records, active means well fitted curve in the direction sought with a large enough effect; inconclusive means small, poorly fitted or top-dose-only effect, or another doubt; inactive means no such curve, though single readings can be large; an effect the other way counts as inactive or inconclusive.

SMILES	PI5P4K alpha inh	HP1b binding inh	JMJD2A Tudor	PLK1 PBD inh	KAT2A inh	BAZ2B inh
O=[N+]([O-])c1ccc(NN=Cc2cccc3ccccc23)cc1	4	11%[57 µM]	-6%	1%	.	.
Cc1ccccc1-n1c(-c2ccoc2C)n[nH]c1=S	-6	5%	7.9µM*	-8%	2%	0%
Cc1ccc(NC(=O)Cn2nnnc2-c2ccccc2N)cc1	.	2%	-27%	.	-3%	-4%
O=S1(=O)c2ccccc2N=NN1Cc1ccc(Cl)cc1	-23	-18%	79µM*	?	-5%	?
Cc1ccc(S(=O)(=O)N2[C@@H](c3ccccc3)C(C(=O)O)=CC[C@H]2c2ccc(Cl)c(Cl)c2)cc1	-6	30%	-14%	?	?	?
O=C(c1cc2cc(Br)ccc2o1)N1CCOCC1	-7	39%	3%	3%	0%	-1%
COc1ccc2[nH]c(C(=O)O)c(CCNC(C)=O)c2c1	-12	37%	-17%	2%	3%	-2%
O=C(COC(=O)c1cc2c(s1)CCC2)Nc1ccc(F)cc1	?	40µM*	14µM*	-27%	?	50µM*
COc1ccccc1-c1n[nH]c(=S)n1N	-2	16%	?	0%	-1%	?
Cc1ccc(C(=O)NN2C(=O)c3ccc(S(=O)(=O)c4ccc(C(=O)O)cc4)cc3C2=O)cc1	-13	3%	16µM*	21µM*	-2%	-3%
COc1ccc(CC(=O)NNC(=O)c2cccs2)cc1OC	1	16%	32µM*	-8%	-1%	-6%
O=C(O)c1cccnc1SCc1cccc(Cl)c1	6	13%	-7%	-10%	-2%	-3%
C=CCc1cc(Cl)ccc1OCCOCCN(C)C	32	?	3.5µM*	1%	2%	50µM*
Cc1cc2c(cc3c(SCc4cccc(F)c4)nnc(C)n32)o1	.	13%	-33%	.	-7%	?
O=C1N/C(=N/NC(=O)c2cccc3ccccc23)S/C1=C\c1ccccc1OCc1ccccc1	-55*	36%	-24%	27µM*	?	1%[57.1 µM]
O=[N+]([O-])c1ccc(S(=O)(=O)Nc2nc(-c3ccccc3)cs2)cc1	0	-11%	?	?	-1%	?
c1ccc(N2[C@@H]3c4ccccc4C[C@H]2c2ccccc23)cc1	2	.	.	4%	.	.
C[C@H](CO)N1C[C@H](C)[C@@H](CN(C)S(=O)(=O)c2ccc3ccccc3c2)OCc2cnnn2CCCC1=O	7	.	.	-11%	.	.
O=C(/C=C/c1cccs1)NCc1ccc2c(c1)OCO2	2	7%	-9%	-10%	-1%	-2%
CC(C)Sc1nsc2nc(=O)c(/C=C3\C=Nc4ccccc43)c(N)n12	?	-4%	?	27µM*	3%	.
COc1ccc(C2=CC3=C(Br)C(=O)C(C)(OC(=O)C4CCCC4)C(=O)C3=CO2)cc1 (stereo not drawn)	-68*	?	50µM*	24µM*	-4%	79µM*
COc1ccc(/C=C2\CN(Cc3ccccc3)C/C(=C\c3ccc(OC)cc3OC)C2=O)c(OC)c1	-4	?	?	-5%	-18%	25µM*
Cc1cc(C)cc(NC(=O)CN2C(=O)CSc3ccc(S(=O)(=O)N(C)C)cc32)c1	.	30%	-23%	.	-3%	0%
O=C(c1cccc(-n2cccc2)c1)N1CCN(S(=O)(=O)c2c(F)cccc2F)CC1	-28	?	35µM*	-13%	1%	2%
CCn1cnc2c1c(=O)[nH]c(=O)n2Cc1ccccc1	4	15%	-1%	0%	-28%	9%
CC(CS(=O)(=O)c1ccc2c(c1)NC(=O)CS2)C(=O)NCc1ccccc1Cl (stereo not drawn)	?	13µM*	25µM*	?	-11%	14µM*

Source: PubChem
